The list is not random: actives were taken first. Their share in the collection is about 2.5%.
Env fusion inh: inhibitors of HIV-1 Env-driven cell-cell fusion, primary screen, HeLa-JRFL effector, CEM21 target cells, luciferase; 1.1% of 360,000 active; inhibition, % at 12.3 µM; AID 651610, 2012;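 active = mean replicate inhibition score of at least 50 and every replicate individually at or above 50; inconclusive = only one of the two criteria met; inactive = mean below 50 and not all replicates reaching 50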;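 note: 0% = plate neutral controls and 100% = maraviroc near 300 nM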
PAX8 inh HTS: inhibitors of PAX8-driven TPO luciferase reporter, primary screen, RMG-I cells, single concentration; SteadyGlo, 24 h; inhibition, % at 12.6 µM; 1.2% of 360,000 active; AID 652154, 2013;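 active = mean replicate inhibition at least 60% with every replicate also reaching 60%; inconclusive = only one of the two criteria is met; inactive = mean below 60% and not all replicates reaching 60%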;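 note: luciferase light reporting Pax8 driven TPO promoter activity; plate controls were median of neutral control wells for no effect and mitoxantrone controls for full effect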
FXN GAA850 act: FXN promoter activators, primary screen, cell-based, luciferase luminescence, HEK293 lucGAA850; activation, % at 6 µM; HEK293 lucGAA850 FXN promoter luciferase reporter, 24 h; percent of 10 µM SAHA response; 0.56% of 360,000 active; AID 540364, 2011;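 active = activation above the average of all compounds screened plus 3 SD, cutoff fixed separately per campaign, cut at about 7.5% in these data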;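 note: 0% = DMSO wells and 100% = 10 µM SAHA wells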
F508del corr: F508del CFTR correction, initial screen, CFBE line, single point. AID 720511, 2013. activity (quench increase), % at 7.58 µM. CFBE cells, YFP halide quenching; stimulated with forskolin plus potentiator P3; % fluorescence drop versus neutral controls. 0.36% of 350,000 active;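 active = mean added fluorescence quench of at least 8% versus neutral control, with both replicates also reaching 8%; inconclusive = only one of the mean or replicate conditions met; inactive = mean below 8% and not both replicates reaching 8%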;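 note: cells transiently co-express mutant CFTR-F508del with the halide-sensitive YFP; corrector assay measuring rescue of mutant channel to the surface after 24 h compound exposure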
EWS-Fli inh: EWS/Fli-driven NR0B1 reporter inhibitors, primary screen, A673 cells, NR0B1 luciferase, luminescence, MLPCN library; viability-normalised; inhibition, % at 12.6 µM; 0.67% of 350,000 active; AID 651661, 2012;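 active = mean inhibition of at least 50% after viability correction, with every replicate also passing that limit; inconclusive = mean reaches 50% but only one of two replicates passes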;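 note: firefly luciferase signal divided by Alamar Blue viability fluorescence both relative to DMSO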
* hit, by the source's call; ? = inconclusive; . = no result shown; ! = a repeat was not active; [ ] = remark or other dose.

SMILES	Env fusion inh	PAX8 inh HTS	FXN GAA850 act	F508del corr	EWS-Fli inh
O=[N+]([O-])c1ccc2nc(SCc3cn4ccccc4n3)[nH]c2c1	5.6	102.2*	3.0	.	-66.5
CCCNC(=O)N1CC2(CN(S(=O)(=O)c3ccc(OC)cc3)C2)c2c(n(C)c3cc(OC)ccc23)[C@H]1CO	.	18.2	.	5.4	5.1
FC(F)C(F)(F)Oc1cccc(Nc2nccn3c(-c4cc(C(F)(F)F)cc(C(F)(F)F)c4)cnc23)c1	-34.8	7.8	-0.1	0.7	8.2
COc1cccc(S(=O)(=O)N2CC[C@H]3[C@@H](CO)N(C)c4ccc(C#Cc5ccc(F)cc5)cc4[C@H]32)c1	.	85.2*	.	1.6	5.4
COc1ccc(C)cc1NC(=O)C1CCCN(S(=O)(=O)c2cccc3nonc23)C1 (centres undefined)	.	141.0*	-0.3	0.3	-2.0
Cn1cc(C(=O)c2ccc(Cl)cc2Cl)cc1C(=O)N/N=C(\N)COc1ccc(Cl)cc1	37.0	69.6*	-0.1	2.1	24.5
COc1ccc(NC(=O)Nc2cccc3c2O[C@@H](CN(C)Cc2ccccc2)[C@@H](C)CN([C@H](C)CO)C3=O)cc1	-15.2[16.7 µM]	.	.	-0.5	-2.2
Cc1ccc(CN2CC(N3CCCC3)CS2(=O)=O)cc1 (centres undefined)	59.6*	-9.1	.	-3.5	-6.2
O=C(CCNC(=O)c1ccco1)Nc1nc(-c2ccccc2)cs1	?	-100.0	1.9	8.8*	-17.9
COc1ccc(Oc2ccc(/C=C/C(=O)c3cccc(OC)c3)cc2[N+](=O)[O-])cc1	.	108.0*	-2.0	1.8	49.5
O=C(Cc1ccccc1)N1CC(=O)N2[C@H](C1)[C@@H](c1ccc(C#Cc3ccccc3)cc1)[C@@H]2CO	.	.	.	8.0*	.
COC(=O)[C@H](C)NC(=O)NCc1ccc(F)cc1	.	.	-0.9	-1.2	14.7
Cc1ccc(S(=O)(=O)N[C@@H]2CC[C@H](CCNS(=O)(=O)Cc3ccccc3)O[C@H]2CO)cc1	-17.2[16.7 µM]	-8.0	.	1.2	3.8
COc1cc(/C=C2\CC(C(C)(C)C)C/C(=C\c3cc(OC)c(OC)c(OC)c3)C2=O)cc(OC)c1OC (centres undefined)	-111.7	8.3	-6.7	-4.8	82.3*
COc1ccc2c3c(n(C)c2c1)[C@@H](CO)N(Cc1ccncc1)CC31CCN(C(=O)C2CCC2)CC1	.	-3.0	.	0.9	6.3
C[C@H]1CN([C@@H](C)CO)C(=O)Cc2cc(NC(=O)C3CCCCC3)ccc2O[C@H]1CN(C)S(=O)(=O)c1ccc(Cl)cc1	73.6*[16.7 µM]	.	.	-2.9	4.2
C[C@H](CO)N1C[C@H](C)[C@@H](CN(C)C(=O)Nc2cccc3ccccc23)OCCCC[C@H](C)Oc2ccc(NS(=O)(=O)c3ccccc3)cc2C1=O	32.4[16.7 µM]	33.4	.	-2.7	18.2
COc1cc(/C=C2\CCC/C(=C\c3ccc(O)c(OC)c3)C2=O)ccc1O	-9.8	35.3	-1.5	-2.9	77.1*
Cc1ccc2c(c1)sc[n+]2Cc1ccccc1	.	.	10.2*	-0.2	-86.9
Cc1oc(-c2cccc(Cl)c2)nc1CN1CCCC(C(=O)NC(C)c2ccc3c(c2)OCCO3)C1 (centres undefined)	84.4*	39.0	4.1	1.9	7.7
C[C@@H]1CN([C@H](C)CO)C(=O)Cc2cc(NC(=O)NC3CCCCC3)ccc2O[C@@H]1CN(C)Cc1ccccc1	15.4[16.7 µM]	-15.5	.	2.5	3.4
O=C1NC(Cc2ccccc2)c2nc3ccccc3c(=O)n2-c2cc3ccccc3cc21 (centres undefined)	-90.7	48.5	-7.8	1.0	47.1
CC=Cc1ccc2n(c1=O)C[C@@H]1[C@@H](CO)[C@H](C(=O)NC3Cc4ccccc4C3)N(CC3CC3)[C@H]21 (mixture of isomers)	.	.	.	2.1	-3.7
Cc1ccc(-c2cn(-c3ccccc3)c3[n+]2CCCS3)cc1	43.0	79.0*	-0.7	.	17.4
CNC[C@@H]1OCCCC[C@@H](C)Oc2ccc(NC(=O)Nc3ccc(C(F)(F)F)cc3)cc2C(=O)N([C@H](C)CO)C[C@@H]1C	-2.0[16.7 µM]	10.5	.	0.2	-9.6
SMILES	Env fusion inh	PAX8 inh HTS	FXN GAA850 act	F508del corr	EWS-Fli inh
Cc1ccc(S(=O)(=O)Nc2ccc3c(c2)C(=O)N([C@@H](C)CO)C[C@H](C)[C@@H](CN(C)Cc2ccc(C(=O)Nc4ccccc4N)cc2)OCCCC[C@@H](C)O3)cc1	.	17.9	.	3.4	.
Cc1ccc(-c2cnc3c(Nc4cccc(OC(F)(F)C(F)F)c4)nccn23)cc1	60.9*	-7.7	-1.3	0.7	-24.4
Cc1ccc(S(=O)(=O)Nc2ccc3c(c2)C(=O)N([C@@H](C)CO)C[C@@H](C)[C@H](CN(C)S(=O)(=O)c2ccc(C)cc2)OCCCC[C@@H](C)O3)cc1	-23.2[16.7 µM]	39.5	.	-3.8	-3.9
CCOC(=O)c1ccc(N2CCCCC2)c(NS(=O)(=O)c2cccc(C(F)(F)F)c2)c1	64.2*	-11.1	2.3	-0.1	7.4
O=C(CSc1nc(-c2ccccc2)c(-c2ccccc2)[nH]1)NCc1ccco1	69.6*	.	-3.3	.	.
Cc1nc(N2CCN(C)CC2)c2sc(=S)n(-c3ccccc3)c2n1	17.6	-26.5	0.1	-0.6	-13.8
Cc1ccc(S(=O)(=O)Nc2ccc3c(c2)C(=O)N([C@@H](C)CO)C[C@@H](C)[C@@H](CN(C)S(=O)(=O)c2ccccc2)OCCCC[C@@H](C)O3)cc1	-13.6[16.7 µM]	30.3	.	0.2	-4.0
CC(=NNC(=S)N1CCC1)c1ccccn1	-106.9	94.0*	-12.1	-11.9	17.8
COc1ccc(-c2noc(CCC(=O)Nc3cccnc3)n2)cc1	-8.6	-3.0	-3.5	1.3	-27.8
CCOc1cc(S(=O)(=O)N(Cc2ccccc2)Cc2ccccc2)c(OCC)cc1-n1cnnn1	63.2*	.	-4.8	.	.
Nc1c(C(=O)O)ccc2c1C(=O)c1ccccc1C2=O	23.4	33.9	0.1	0.9	-7.5

Source: PubChem
